Measurements from ChEMBL document CHEMBL2218924, “A broad activity screen in support of a chemogenomic map for kinase signalling research and drug discovery” (Biochem J, 2013).

Assays:
[1] = biological target: T1, Dual specificity tyrosine-phosphorylation-regulated kinase 2 (Homo sapiens) (UniProt Q92630); conditions: at 1 µM
T1 sequence (whole entry): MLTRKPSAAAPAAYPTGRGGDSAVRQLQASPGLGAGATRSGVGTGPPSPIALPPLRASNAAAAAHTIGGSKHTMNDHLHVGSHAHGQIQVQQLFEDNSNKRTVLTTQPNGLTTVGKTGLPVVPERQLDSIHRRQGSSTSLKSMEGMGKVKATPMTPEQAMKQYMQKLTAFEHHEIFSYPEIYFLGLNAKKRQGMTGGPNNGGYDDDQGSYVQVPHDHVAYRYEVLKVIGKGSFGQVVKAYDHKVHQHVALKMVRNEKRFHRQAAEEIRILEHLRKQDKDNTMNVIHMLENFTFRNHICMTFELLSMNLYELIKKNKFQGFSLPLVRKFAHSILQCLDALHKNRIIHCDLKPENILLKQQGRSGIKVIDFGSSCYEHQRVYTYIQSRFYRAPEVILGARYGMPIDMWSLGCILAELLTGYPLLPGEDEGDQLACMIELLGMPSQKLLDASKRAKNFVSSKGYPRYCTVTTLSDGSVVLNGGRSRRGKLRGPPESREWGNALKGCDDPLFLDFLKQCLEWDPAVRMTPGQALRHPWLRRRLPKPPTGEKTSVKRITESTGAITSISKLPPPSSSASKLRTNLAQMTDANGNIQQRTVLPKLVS

[2] = biological target: T1, Dual specificity tyrosine-phosphorylation-regulated kinase 2 (Homo sapiens); conditions: at 10 µM
[3] = biological target: T2, Ephrin type-A receptor 1 (Homo sapiens) (UniProt P21709); conditions: at 1 µM
T2 sequence (whole entry): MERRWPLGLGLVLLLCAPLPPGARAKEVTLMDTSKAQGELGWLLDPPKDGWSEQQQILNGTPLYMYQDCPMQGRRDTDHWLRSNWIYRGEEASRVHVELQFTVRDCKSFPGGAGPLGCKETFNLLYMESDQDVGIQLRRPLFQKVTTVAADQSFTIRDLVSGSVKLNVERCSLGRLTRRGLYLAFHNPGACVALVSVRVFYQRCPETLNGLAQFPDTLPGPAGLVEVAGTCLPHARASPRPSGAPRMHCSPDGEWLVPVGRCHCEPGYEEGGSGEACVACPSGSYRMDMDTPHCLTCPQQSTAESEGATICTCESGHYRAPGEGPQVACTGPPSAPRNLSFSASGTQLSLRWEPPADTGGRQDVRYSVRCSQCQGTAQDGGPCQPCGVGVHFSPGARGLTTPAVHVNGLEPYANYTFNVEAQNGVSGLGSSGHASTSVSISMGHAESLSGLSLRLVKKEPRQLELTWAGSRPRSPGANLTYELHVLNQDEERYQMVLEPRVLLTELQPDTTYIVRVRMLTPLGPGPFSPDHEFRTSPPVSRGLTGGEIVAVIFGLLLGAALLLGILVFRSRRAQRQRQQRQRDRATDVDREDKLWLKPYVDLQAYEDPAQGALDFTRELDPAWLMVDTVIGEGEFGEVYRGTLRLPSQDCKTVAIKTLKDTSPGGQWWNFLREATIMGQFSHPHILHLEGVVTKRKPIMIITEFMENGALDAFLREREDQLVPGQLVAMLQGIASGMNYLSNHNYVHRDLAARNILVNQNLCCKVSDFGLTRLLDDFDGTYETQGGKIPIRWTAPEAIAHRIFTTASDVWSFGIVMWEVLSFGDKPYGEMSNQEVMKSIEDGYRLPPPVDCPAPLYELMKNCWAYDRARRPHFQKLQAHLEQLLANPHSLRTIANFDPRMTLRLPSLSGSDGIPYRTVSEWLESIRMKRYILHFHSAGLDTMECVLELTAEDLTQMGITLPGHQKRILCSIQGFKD

[4] = biological target: T2, Ephrin type-A receptor 1 (Homo sapiens); conditions: at 10 µM
[5] = biological target: T3, Ephrin type-A receptor 3 (Homo sapiens) (UniProt P29320); conditions: at 10 µM
T3 sequence (whole entry): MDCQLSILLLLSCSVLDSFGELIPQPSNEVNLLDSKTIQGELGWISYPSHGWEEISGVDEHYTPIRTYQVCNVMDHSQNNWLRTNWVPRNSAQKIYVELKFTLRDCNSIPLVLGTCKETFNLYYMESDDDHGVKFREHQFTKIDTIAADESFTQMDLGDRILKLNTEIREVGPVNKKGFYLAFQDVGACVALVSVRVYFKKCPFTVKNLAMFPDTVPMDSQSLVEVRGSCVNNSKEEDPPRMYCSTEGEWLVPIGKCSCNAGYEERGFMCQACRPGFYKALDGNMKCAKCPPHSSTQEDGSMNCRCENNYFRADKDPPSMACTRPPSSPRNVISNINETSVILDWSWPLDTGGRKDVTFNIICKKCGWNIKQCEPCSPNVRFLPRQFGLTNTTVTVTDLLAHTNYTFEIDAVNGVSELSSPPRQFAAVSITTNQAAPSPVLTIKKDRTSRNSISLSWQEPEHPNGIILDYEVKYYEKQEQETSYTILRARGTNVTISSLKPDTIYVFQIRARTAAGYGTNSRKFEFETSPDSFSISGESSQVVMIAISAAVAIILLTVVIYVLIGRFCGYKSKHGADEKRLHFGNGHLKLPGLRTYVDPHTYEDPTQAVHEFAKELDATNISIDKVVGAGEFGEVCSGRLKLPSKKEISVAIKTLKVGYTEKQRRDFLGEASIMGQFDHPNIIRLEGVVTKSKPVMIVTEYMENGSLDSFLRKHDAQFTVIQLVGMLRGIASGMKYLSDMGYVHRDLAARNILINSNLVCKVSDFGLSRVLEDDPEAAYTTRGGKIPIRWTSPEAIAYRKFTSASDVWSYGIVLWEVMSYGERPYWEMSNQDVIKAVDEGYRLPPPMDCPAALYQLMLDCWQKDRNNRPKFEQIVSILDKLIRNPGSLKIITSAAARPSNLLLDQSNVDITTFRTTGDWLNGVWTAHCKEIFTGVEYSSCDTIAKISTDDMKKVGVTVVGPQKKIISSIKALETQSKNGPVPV

[6] = biological target: Ephrin type-A receptor 7 (Homo sapiens) (UniProt Q15375); conditions: at 1 µM
Ephrin type-A receptor 7 (Homo sapiens), sequence (Q15375 28-998 limits assumed): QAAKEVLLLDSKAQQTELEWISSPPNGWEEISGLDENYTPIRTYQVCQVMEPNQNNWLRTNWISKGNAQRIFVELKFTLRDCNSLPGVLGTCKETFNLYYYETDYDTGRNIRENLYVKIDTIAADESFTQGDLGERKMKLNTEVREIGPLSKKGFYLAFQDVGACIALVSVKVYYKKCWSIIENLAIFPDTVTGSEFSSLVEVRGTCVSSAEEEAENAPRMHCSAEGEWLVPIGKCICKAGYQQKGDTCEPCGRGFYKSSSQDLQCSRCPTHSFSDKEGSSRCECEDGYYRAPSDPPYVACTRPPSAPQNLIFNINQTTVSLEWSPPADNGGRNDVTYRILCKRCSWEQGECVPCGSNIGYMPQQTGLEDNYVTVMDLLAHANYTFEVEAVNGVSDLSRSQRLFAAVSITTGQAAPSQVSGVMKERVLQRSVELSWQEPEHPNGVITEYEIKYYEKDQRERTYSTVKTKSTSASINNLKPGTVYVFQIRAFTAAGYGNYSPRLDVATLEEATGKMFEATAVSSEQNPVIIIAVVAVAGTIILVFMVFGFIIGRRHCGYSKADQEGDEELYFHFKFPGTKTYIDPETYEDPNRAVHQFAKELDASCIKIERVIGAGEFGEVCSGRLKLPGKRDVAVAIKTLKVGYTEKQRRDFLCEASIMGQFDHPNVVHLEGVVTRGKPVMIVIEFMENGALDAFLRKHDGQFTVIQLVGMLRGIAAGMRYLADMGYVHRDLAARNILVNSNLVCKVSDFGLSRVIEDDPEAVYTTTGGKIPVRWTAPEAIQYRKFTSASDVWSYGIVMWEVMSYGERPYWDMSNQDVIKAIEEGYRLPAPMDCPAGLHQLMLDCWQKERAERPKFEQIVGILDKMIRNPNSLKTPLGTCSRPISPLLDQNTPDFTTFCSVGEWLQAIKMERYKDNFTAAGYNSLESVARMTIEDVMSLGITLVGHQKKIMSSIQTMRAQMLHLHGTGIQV

[7] = biological target: Ephrin type-A receptor 7 (Homo sapiens) (UniProt Q15375); conditions: at 10 µM
[8] = biological target: T4, Ephrin type-A receptor 8 (Homo sapiens) (UniProt P29322); conditions: at 1 µM
T4 sequence (whole entry): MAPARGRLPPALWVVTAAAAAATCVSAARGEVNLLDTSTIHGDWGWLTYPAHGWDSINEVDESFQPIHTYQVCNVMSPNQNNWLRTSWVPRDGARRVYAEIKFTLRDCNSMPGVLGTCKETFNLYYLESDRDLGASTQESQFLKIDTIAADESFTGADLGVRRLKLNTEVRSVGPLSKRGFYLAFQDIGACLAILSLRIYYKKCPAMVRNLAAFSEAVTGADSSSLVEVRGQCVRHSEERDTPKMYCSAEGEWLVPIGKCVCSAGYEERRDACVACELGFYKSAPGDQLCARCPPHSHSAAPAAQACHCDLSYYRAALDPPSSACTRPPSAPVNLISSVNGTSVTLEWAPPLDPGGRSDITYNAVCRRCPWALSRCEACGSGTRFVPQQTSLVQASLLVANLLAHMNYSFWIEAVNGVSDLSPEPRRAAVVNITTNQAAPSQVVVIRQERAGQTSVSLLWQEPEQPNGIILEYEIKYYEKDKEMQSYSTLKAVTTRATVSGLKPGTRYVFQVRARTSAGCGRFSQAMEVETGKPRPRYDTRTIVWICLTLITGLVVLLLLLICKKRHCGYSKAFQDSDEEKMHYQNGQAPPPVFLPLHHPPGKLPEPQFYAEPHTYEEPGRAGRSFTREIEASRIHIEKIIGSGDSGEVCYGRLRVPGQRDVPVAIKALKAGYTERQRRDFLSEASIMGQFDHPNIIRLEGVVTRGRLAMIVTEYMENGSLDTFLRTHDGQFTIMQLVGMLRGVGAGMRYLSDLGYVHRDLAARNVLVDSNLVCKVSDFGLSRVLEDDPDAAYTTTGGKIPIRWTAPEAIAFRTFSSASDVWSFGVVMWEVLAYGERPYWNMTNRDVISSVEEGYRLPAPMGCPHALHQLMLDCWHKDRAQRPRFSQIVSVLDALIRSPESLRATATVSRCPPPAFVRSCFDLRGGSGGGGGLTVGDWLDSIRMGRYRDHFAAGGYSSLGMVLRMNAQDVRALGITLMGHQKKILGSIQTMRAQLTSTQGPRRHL

[9] = biological target: T4, Ephrin type-A receptor 8 (Homo sapiens); conditions: at 10 µM
[10] = biological target: T5, Serine/threonine-protein kinase 17A (Homo sapiens) (UniProt Q9UEE5); conditions: at 10 µM
T5 sequence (whole entry): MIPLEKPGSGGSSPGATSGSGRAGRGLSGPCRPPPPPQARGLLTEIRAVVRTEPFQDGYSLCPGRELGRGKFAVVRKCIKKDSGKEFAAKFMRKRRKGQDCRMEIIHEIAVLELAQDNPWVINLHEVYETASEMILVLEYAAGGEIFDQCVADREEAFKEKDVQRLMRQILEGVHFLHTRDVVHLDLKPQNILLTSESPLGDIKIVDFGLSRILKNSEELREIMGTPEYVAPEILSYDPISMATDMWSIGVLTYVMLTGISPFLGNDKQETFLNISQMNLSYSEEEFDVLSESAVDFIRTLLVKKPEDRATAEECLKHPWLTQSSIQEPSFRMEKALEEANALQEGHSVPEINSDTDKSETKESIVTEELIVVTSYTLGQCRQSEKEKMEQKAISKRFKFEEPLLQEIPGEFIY

[11] = biological target: Ephrin type-A receptor 2 (Homo sapiens) (UniProt P29317); conditions: at 1 µM
Ephrin type-A receptor 2 (Homo sapiens), sequence (P29317 whole entry): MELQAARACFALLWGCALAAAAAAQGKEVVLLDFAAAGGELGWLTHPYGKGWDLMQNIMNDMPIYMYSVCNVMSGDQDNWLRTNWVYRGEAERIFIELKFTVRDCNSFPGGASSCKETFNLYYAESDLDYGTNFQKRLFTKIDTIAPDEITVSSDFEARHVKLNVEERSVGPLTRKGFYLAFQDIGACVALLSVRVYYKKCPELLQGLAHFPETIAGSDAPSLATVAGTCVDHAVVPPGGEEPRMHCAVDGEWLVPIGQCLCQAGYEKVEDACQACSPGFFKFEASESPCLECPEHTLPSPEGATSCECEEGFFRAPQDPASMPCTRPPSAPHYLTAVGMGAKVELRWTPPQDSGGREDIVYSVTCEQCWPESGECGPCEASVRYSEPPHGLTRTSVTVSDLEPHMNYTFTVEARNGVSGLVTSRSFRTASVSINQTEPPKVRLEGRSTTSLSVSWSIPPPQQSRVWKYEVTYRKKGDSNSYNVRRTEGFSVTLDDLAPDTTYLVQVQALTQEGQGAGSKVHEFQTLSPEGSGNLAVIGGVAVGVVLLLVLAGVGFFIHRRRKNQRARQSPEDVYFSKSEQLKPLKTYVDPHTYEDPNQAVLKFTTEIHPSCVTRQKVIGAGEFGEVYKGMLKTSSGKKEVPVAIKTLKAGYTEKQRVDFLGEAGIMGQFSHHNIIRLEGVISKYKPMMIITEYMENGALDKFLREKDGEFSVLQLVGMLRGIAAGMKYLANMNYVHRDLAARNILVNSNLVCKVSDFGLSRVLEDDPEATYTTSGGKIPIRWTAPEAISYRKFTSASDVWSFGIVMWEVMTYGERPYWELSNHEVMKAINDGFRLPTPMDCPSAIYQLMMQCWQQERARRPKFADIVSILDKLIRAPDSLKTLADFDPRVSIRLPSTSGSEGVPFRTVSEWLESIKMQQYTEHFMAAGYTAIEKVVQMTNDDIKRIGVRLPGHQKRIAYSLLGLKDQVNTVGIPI

[12] = biological target: Ephrin type-A receptor 2 (Homo sapiens) (UniProt P29317); conditions: at 10 µM
[13] = biological target: T3, Ephrin type-A receptor 3 (Homo sapiens); conditions: at 1 µM
[14] = biological target: Ephrin type-A receptor 4 (Homo sapiens) (UniProt P54764); conditions: at 1 µM
Ephrin type-A receptor 4 (Homo sapiens), sequence (P54764 whole entry): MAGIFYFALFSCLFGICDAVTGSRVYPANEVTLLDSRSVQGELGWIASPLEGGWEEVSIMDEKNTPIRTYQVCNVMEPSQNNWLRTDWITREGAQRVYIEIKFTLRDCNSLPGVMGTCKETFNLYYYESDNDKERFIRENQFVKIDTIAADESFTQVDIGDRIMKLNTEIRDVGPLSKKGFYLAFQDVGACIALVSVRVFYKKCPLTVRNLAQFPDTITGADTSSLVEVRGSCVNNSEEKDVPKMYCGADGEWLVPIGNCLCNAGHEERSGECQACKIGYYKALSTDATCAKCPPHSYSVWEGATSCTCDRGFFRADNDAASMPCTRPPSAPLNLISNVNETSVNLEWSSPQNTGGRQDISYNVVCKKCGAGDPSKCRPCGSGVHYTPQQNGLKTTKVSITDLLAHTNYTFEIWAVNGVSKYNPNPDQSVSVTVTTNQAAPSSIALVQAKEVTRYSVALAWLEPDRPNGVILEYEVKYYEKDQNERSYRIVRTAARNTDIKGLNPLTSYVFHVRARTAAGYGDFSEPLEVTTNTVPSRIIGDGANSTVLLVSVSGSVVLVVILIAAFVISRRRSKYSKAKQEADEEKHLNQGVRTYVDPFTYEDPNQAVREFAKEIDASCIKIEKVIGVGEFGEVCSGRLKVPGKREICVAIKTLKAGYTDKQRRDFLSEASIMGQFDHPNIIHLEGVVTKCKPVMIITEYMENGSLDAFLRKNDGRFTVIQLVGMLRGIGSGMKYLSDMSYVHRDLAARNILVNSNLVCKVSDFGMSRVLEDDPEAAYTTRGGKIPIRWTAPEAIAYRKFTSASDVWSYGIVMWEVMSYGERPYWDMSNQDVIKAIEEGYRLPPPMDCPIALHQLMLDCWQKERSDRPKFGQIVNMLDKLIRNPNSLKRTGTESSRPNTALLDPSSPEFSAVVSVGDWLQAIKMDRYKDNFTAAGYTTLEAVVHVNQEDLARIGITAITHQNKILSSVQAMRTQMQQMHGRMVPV

[15] = biological target: Ephrin type-A receptor 4 (Homo sapiens) (UniProt P54764); conditions: at 10 µM
[16] = biological target: Ephrin type-A receptor 5 (Homo sapiens) (UniProt P54756); conditions: at 1 µM
Ephrin type-A receptor 5 (Homo sapiens), sequence (P54756 whole entry): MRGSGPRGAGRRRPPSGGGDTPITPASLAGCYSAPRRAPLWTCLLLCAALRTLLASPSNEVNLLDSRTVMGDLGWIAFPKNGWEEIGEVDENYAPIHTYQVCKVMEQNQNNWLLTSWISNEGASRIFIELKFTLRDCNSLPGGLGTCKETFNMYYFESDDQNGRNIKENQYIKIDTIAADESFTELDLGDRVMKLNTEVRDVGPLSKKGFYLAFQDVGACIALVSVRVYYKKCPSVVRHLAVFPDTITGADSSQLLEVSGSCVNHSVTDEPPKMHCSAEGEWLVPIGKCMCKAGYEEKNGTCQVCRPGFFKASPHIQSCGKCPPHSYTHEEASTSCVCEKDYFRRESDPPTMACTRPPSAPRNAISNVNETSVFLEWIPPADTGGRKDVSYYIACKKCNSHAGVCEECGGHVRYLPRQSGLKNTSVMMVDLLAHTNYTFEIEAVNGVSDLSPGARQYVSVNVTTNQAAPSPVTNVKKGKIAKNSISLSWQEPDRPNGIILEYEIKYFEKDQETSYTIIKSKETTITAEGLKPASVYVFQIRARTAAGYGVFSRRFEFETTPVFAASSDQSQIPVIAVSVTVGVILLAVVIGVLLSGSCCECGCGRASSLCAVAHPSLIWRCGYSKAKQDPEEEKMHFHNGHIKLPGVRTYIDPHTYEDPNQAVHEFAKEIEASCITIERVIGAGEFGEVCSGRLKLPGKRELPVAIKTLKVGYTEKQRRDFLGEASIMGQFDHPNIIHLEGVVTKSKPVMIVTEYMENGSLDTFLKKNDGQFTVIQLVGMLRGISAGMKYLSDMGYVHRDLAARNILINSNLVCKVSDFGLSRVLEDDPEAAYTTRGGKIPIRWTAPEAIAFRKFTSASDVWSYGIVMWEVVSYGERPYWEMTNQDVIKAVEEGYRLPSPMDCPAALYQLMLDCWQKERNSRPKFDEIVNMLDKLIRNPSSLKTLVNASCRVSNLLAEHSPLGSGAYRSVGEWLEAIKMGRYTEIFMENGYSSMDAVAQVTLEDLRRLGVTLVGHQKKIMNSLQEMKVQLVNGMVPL

[17] = biological target: Ephrin type-A receptor 5 (Homo sapiens) (UniProt P54756); conditions: at 10 µM
[18] = biological target: T6, Ephrin type-B receptor 1 (Homo sapiens) (UniProt P54762); conditions: at 1 µM
T6 sequence (whole entry): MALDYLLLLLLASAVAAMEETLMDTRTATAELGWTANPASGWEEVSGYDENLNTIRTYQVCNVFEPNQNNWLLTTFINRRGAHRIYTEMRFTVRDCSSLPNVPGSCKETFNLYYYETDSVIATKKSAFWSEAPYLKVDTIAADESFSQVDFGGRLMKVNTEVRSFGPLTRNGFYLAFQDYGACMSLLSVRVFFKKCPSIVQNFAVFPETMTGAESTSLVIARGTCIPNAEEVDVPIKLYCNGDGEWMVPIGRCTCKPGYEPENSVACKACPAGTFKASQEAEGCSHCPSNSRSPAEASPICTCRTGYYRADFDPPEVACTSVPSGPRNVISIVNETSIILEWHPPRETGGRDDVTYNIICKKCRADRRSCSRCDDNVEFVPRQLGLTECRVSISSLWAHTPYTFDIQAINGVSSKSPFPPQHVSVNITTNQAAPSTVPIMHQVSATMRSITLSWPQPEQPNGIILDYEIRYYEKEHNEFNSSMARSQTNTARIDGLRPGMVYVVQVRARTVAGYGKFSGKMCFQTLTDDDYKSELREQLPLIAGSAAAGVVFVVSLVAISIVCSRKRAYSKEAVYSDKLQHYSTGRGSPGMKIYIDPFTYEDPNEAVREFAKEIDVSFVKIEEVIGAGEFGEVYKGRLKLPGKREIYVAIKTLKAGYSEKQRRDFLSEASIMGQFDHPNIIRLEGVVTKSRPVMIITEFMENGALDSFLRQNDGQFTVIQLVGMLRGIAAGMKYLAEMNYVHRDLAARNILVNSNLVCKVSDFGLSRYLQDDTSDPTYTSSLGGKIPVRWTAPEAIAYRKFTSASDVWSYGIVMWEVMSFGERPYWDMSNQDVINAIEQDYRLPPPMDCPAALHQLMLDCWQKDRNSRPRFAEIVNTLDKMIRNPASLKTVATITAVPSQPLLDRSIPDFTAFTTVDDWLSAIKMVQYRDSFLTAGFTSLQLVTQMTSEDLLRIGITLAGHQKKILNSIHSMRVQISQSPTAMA

Cc1cccc(-c2[nH]c(C(C)(C)C)nc2-c2ccc3c(c2)OCO3)n1
residual activity [1]: 94%
residual activity [2]: 104%
residual activity [3]: 90%
residual activity [4]: 106%
residual activity [5]: 96%
residual activity [6]: 98%
residual activity [7]: 94%
residual activity [8]: 99%
residual activity [9]: 105%

CN(C)c1ccc(/C=C2\C(=O)Nc3ccccc32)cc1
residual activity [10]: 6%
residual activity [1]: 98%
residual activity [2]: 98%
residual activity [3]: 100%
residual activity [4]: 102%
residual activity [11]: 123%
residual activity [12]: 107%
residual activity [13]: 99%
residual activity [5]: 100%
residual activity [14]: 115%
residual activity [15]: 109%
residual activity [16]: 108%
residual activity [17]: 112%
residual activity [6]: 104%
residual activity [7]: 89%
residual activity [8]: 102%
residual activity [9]: 98%
residual activity [18]: 100%

N#CCCc1ccc2c(c1)-c1[nH]c3ccc([N+](=O)[O-])cc3c1CC(=O)N2
residual activity [10]: 3%
residual activity [1]: 28%
residual activity [2]: 12%
residual activity [13]: 77%
residual activity [5]: 43%
residual activity [6]: 79%
residual activity [7]: 56%
residual activity [8]: 77%
residual activity [9]: 69%

CC(C)n1cnc2/c(=N/c3cccc(Cl)c3)nc(NCCO)[nH]c21
residual activity [10]: 83%
residual activity [1]: 95%
residual activity [2]: 69%
residual activity [3]: 86%
residual activity [4]: 42%
residual activity [11]: 82%
residual activity [12]: 65%
residual activity [13]: 82%
residual activity [5]: 54%
residual activity [14]: 110%
residual activity [15]: 75%
residual activity [16]: 102%
residual activity [17]: 43%
residual activity [6]: 83%
residual activity [7]: 43%
residual activity [8]: 97%
residual activity [9]: 77%
residual activity [18]: 81%

COc1ccc(S(=O)(=O)N(CCO)c2ccccc2CN(C)C/C=C/c2ccc(Cl)cc2)cc1
residual activity [10]: 87%
residual activity [1]: 100%
residual activity [2]: 91%
residual activity [3]: 97%
residual activity [4]: 76%
residual activity [11]: 96%
residual activity [12]: 86%
residual activity [13]: 97%
residual activity [5]: 83%
residual activity [14]: 103%
residual activity [15]: 97%
residual activity [16]: 124%
residual activity [17]: 112%
residual activity [6]: 96%
residual activity [7]: 96%
residual activity [8]: 98%
residual activity [9]: 88%
residual activity [18]: 103%
